# Records with an inconclusive call do not appear. A call without a number means that no potency is given here. The source made the active and inactive calls. Unless noted, calls follow the shape of the dose curve; as a rule, active = well fitted curve in the direction sought with a large enough effect; inconclusive = small, poorly fitted or top-dose-only effect, or another doubt; inactive = no such curve, though single readings can be large; an effect the other way counts as inactive or inconclusive.
# Assays:
# [1] = Primary qHTS for small molecule stabilizers of the endoplasmic reticulum resident proteome: Secreted ER Calcium Modulated Protein (SERCaMP) assay (AID 1508630)
# How it was run: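 GLuc-SERCaMP-expressing SH-SY5Y cells, pretreated 16 h with compound, are challenged with thapsigargin to empty ER calcium stores; after 4 h, coelenterazine is added directly to the medium and luminescence is imaged.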
# [2] = Primary qHTS for inhibitors of nuclear receptor binding SET domain protein 2 (NSD2) in an isogenic RCH-ACV NSD2 p.E1099K mutant (9B) (AID 1645876); also: nearly all actives have a fitted effect of over 70% in size; also: potency is read from the fitted curve at half-maximal effect
# [3] = target: Cytochrome P450 2C9 (Homo sapiens) (UniProt P11712); experiment: Cytochrome P450 family 2 subfamily C member 9 (CYP2C9) small molecule antagonists: luciferase biochemical (cell-free) qHTS assay (AID 1645842; active = well fitted curve in the direction sought with a large enough effect in the repeat runs; an effect the other way counts as inactive or inconclusive; also: nearly all actives have a fitted effect of over 55% in size; also: potency is read from the fitted curve at half-maximal effect)
# Sequence of Cytochrome P450 2C9 (Homo sapiens) (P11712 whole entry, looked up): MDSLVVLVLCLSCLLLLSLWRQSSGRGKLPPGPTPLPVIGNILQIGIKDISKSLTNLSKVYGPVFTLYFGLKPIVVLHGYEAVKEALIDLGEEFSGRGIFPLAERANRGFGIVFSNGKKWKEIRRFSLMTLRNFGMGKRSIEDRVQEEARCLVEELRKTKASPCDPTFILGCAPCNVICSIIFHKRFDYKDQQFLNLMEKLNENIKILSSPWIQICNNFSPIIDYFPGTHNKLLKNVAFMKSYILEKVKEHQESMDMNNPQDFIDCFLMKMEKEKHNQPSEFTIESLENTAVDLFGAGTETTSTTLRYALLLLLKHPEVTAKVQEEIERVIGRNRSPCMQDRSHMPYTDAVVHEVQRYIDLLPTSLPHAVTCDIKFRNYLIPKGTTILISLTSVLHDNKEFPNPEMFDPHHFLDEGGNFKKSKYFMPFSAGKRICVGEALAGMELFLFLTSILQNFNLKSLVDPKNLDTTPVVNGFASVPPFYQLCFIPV
# How it was run: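 Luminescence, after 20 min with luciferin detection reagent, reflected CYP2C9 turnover during a 1 h NADPH-driven reaction at 37C. Enzyme-substrate mix contained 0.4% bovine serum albumin and was preincubated with compound 10 min at room temperature.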
# [4] = A High-Content qHTS Against Drug Library for the Identification of Small Molecules that Inhibit DYT1 Early Onset Primary Dystonia-Associated Cell Pathology (AID 1645839; calls by dose curve)
# How it was run: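 Readout: %pathology, the punctate EGFP-TorsinA distribution from imaging, as the primary channel and cell count as the toxicity counterscreen. HEK293 Flp-In cells expressing delE TorsinA were induced with tetracycline and treated with compound for 48 h.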
# [5] = target: Cytochrome P450 2D6 (Homo sapiens) (UniProt P10635); experiment: Cytochrome P450 family 2 subfamily D member 6 (CYP2D6) small molecule antagonists: luciferase biochemical (cell-free) qHTS assay (AID 1645840; active = well fitted curve in the direction sought with a large enough effect in the repeat runs; an effect the other way counts as inactive or inconclusive; also: nearly all actives have a fitted effect of over 55% in size; also: potency is read from the fitted curve at half-maximal effect)
# Sequence of Cytochrome P450 2D6 (Homo sapiens) (P10635 whole entry, looked up): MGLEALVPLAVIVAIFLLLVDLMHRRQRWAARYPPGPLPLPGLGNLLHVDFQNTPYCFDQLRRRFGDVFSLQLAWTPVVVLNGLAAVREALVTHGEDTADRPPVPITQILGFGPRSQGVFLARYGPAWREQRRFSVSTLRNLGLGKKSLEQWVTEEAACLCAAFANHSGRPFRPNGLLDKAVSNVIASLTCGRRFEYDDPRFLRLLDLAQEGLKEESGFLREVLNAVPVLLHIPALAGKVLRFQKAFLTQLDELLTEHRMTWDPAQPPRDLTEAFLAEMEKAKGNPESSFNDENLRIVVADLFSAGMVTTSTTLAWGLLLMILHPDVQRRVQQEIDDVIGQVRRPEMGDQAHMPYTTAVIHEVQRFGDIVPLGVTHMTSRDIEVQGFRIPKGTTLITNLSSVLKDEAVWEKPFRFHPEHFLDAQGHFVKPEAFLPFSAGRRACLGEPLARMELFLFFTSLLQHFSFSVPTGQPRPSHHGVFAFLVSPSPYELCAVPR
# How it was run: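 P450-Glo luminescent screen: recombinant CYP2D6 enzyme–proluciferin substrate mix preincubated with compound 10 min at room temperature, then NADPH regeneration added for 1 h at room temperature. Detection reagent added for 20 min; luciferin light read as relative luminescence units.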
# [6] = Primary qHTS for inhibitors of nuclear receptor binding SET domain protein 2 (NSD2) in an RCH-ACV wild type WT cells (2C) (AID 1645877); also: nearly all actives have a fitted effect of over 70% in size; also: potency is read from the fitted curve at half-maximal effect
# [7] = Cytotoxicity counterscreen for inhibitors of SARS-CoV-2 cell entry (AID 1645845; calls by dose curve; also: nearly all actives have a fitted effect of over 50% in size)
# How it was run: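 Expi293F/hACE2 cells seeded overnight; cpd pin-transferred in DMSO, 1 h preincubation, + media, 48 h 37 C 5% CO2; ATPLite 1step luminescence; normalized to cells and no cells.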
# [8] = Primary qHTS to identify inhibitors of SARS-CoV-2 cell entry (AID 1645846; calls by dose curve; also: nearly all actives have a fitted effect of over 45% in size); details: activity change, negative = inhibition: at 57.1 µM (top of the series) unless noted
# How it was run: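 HEK293-ACE2 (Expi293F, stable hACE2), 1500 cells/well, o/n 37C; cpd 23 nL pin, 1 h; MLV-PP w/ SARS-CoV-2-S (Wuhan-Hu-1, Δ19 C-term); 48 h 37C; Bright-Glo luminescence; normalized vs S-PP and bald PP.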
# Papain (Carica papaya) = Papain (Carica papaya) (UniProt P00784); experiment: Primary qHTS assay for inhibitors of the protease papain (AID 1645873);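 also: papain turnover of Z-FR-AMC read as the AMC fluorescence gain over 10 min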
# Sequence of Papain (Carica papaya) (P00784 whole entry, looked up): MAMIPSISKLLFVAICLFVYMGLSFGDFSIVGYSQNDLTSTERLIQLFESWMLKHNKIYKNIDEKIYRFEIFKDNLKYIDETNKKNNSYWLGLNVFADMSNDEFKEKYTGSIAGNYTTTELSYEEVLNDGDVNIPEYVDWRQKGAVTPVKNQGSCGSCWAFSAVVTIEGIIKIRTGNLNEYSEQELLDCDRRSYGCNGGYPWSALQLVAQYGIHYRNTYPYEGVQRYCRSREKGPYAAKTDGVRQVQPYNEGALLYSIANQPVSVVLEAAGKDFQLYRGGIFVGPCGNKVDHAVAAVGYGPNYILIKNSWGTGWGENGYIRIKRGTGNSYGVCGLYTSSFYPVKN
# [9] = target: Catechol O-methyltransferase (Homo sapiens) (UniProt P21964); experiment: Confirmatory Screen for Target Class Profiling of Small Molecule Inhibitors of Methyltransferases (AID 1745852; calls by dose curve); details: MTase-Glo luminescence, SAH detection, recombinant enzyme; measured here: COMT max response; stronger effect = lower value
# Sequence of Catechol O-methyltransferase (Homo sapiens) (P21964 whole entry, looked up): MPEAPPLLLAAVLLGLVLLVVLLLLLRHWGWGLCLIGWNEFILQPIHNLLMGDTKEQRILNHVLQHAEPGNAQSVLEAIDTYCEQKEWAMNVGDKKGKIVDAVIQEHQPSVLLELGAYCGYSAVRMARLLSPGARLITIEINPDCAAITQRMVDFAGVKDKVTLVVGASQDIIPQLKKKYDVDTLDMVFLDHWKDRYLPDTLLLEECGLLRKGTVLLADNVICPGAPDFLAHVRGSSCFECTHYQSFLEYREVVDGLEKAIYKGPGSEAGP
# [10] = target: Guanidinoacetate N-methyltransferase (Homo sapiens) (UniProt Q14353); experiment: as above; details: MTase-Glo luminescence, SAH detection, recombinant enzyme; activity change, negative = inhibition: at 57.3 µM (top of the series)
# [11] = target: Nicotinamide N-methyltransferase (Homo sapiens) (UniProt P40261); experiment: as above; details: MTase-Glo luminescence, SAH detection, recombinant enzyme; measured here: NNMT max response; stronger effect = lower value
# Sequence of Nicotinamide N-methyltransferase (Homo sapiens) (P40261 whole entry, looked up): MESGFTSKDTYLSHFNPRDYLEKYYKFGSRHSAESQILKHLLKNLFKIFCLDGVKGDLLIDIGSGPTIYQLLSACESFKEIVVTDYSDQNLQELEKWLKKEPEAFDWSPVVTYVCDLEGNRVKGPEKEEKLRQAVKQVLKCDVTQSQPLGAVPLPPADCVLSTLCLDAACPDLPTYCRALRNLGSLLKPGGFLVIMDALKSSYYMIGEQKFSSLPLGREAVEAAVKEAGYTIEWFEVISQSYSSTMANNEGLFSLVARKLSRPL
# [12] = target: Phenylethanolamine N-methyltransferase (Homo sapiens) (UniProt P11086); experiment: as above; details: MTase-Glo luminescence, SAH detection, recombinant enzyme; measured here: PNMT max response; stronger effect = lower value
# Sequence of Phenylethanolamine N-methyltransferase (Homo sapiens) (P11086 whole entry, looked up): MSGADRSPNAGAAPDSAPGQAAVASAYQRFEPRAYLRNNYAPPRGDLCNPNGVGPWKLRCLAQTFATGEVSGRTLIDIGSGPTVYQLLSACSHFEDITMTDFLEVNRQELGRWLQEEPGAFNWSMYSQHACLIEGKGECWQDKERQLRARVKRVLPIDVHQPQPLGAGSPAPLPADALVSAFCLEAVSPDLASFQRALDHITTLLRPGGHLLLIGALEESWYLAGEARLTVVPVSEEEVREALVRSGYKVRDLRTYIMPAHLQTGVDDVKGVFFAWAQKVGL
# [13] = target: Rap guanine nucleotide exchange factor 3 (Homo sapiens) (UniProt O95398); experiment: Confirmatory qHTS for agonist of cAMP-regulated guanine nucleotide exchange factor 3 (EPAC1) (AID 1645881);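 also: EPAC1 catalysed release of BODIPY-GDP from Rap1B seen as fluorescence loss; nearly all actives have a fitted effect of over 75% in size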
# Sequence of Rap guanine nucleotide exchange factor 3 (Homo sapiens) (O95398 whole entry, looked up): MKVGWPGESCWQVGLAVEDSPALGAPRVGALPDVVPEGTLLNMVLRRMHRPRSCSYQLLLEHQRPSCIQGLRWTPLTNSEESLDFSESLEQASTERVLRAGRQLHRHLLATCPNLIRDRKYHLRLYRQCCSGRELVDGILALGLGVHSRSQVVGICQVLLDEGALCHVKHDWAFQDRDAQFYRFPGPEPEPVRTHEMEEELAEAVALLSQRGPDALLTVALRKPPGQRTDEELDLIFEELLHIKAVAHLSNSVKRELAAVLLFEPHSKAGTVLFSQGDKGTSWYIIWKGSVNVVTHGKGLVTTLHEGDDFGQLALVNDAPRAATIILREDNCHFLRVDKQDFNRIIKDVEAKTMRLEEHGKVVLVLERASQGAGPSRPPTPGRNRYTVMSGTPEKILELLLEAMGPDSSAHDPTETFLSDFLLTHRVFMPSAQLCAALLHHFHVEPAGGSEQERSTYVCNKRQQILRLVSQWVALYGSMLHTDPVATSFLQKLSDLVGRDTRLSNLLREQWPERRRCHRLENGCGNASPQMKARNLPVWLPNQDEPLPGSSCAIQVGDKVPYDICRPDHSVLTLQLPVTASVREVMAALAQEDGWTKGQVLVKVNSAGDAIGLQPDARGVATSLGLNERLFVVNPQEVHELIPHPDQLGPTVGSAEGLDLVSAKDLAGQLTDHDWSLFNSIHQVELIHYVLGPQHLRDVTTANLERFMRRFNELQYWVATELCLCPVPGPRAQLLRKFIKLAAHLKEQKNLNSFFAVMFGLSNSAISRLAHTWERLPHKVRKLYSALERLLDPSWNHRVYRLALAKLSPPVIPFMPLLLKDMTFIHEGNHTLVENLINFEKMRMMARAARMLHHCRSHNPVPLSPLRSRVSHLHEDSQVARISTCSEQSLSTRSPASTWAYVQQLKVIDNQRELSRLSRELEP
# [14] = target: Rap guanine nucleotide exchange factor 4 (Homo sapiens) (UniProt Q8WZA2); experiment: Confirmatory qHTS for agonist of cAMP-regulated guanine nucleotide exchange factor 4 (EPAC2) (AID 1645884);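 also: nucleotide exchange releases bodipy-GDP from Rap1 and this lowers its fluorescence; nearly all actives have a fitted effect of over 65% in size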
# Sequence of Rap guanine nucleotide exchange factor 4 (Homo sapiens) (Q8WZA2 whole entry, looked up): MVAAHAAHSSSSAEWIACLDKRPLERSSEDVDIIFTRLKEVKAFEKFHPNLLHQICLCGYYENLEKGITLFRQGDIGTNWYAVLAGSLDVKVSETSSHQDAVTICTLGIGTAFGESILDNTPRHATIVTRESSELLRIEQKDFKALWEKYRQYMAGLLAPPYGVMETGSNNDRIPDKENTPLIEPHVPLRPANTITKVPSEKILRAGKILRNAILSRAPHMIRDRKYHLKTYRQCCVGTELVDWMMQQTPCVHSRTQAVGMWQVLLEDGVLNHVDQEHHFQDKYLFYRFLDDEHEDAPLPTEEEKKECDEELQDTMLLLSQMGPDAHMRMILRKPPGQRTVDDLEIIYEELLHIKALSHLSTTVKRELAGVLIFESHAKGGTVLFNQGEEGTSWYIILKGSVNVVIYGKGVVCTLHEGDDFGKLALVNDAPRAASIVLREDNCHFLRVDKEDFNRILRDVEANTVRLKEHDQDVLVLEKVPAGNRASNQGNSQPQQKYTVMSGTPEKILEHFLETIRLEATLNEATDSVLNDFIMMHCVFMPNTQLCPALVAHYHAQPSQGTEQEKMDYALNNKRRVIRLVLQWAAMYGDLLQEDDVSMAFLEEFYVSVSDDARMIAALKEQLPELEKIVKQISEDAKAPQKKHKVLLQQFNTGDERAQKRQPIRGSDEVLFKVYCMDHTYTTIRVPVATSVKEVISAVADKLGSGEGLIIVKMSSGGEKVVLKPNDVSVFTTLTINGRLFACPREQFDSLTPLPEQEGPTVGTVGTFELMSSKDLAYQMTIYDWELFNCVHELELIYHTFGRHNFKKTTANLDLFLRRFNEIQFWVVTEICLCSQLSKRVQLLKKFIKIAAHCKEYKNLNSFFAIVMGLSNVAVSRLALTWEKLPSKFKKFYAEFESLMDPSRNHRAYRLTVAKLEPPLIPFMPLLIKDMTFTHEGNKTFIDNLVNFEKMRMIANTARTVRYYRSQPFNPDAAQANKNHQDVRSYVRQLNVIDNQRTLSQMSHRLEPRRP
# [15] = target: Rap guanine nucleotide exchange factor 4 (Homo sapiens) (UniProt Q8WZA2); experiment: Confirmatory qHTS for antagonist of cAMP-regulated guanine nucleotide exchange factor 4 (EPAC2) (AID 1645885); also: nearly all actives have a fitted effect of over 25% in size
# [16] = target: Rap guanine nucleotide exchange factor 3 (Homo sapiens) (UniProt O95398); experiment: Counterscreen qHTS for antagonist of cAMP-regulated guanine nucleotide exchange factor 3 (EPAC1) (AID 1645888);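 also: fluorescence loss as bound BODIPY-GDP is released from Rap1B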
# How it was run: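 Measured: fluorescence of BODIPY-GDP bound to Rap1B, which falls as exchange proceeds. Conditions include 50 uM competing GDP, 5 and 30 min reads, and a later cAMP challenge for antagonist detection.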
smiles,measurement,setting,value
N=c1c2c(-c3ccccc3)c(-c3ccccc3)n(Cc3ccccc3)c2ncn1C1CCC(O)CC1 (centres undefined),Potency,[1],inactive
same,Potency,[2],0.59 µM (active)
O=C(O)c1ccccc1O,Potency,[3],inactive
O=[N+]([O-])c1c(Cl)c(Cl)cc(Cl)c1Cl,Potency,[4],inactive
same,Potency,[5],inactive
same,Potency,[3],inactive
same,Potency,[2],inactive
CCC1(CCC(C)C)C(=O)NC(=O)NC1=O,Potency,[4],inactive
same,Potency,[5],inactive
same,Potency,[3],inactive
same,Potency,[2],inactive
same,Potency,[6],inactive
Nc1ccc(Cl)cc1N,Potency,[3],23.3 µM (active)
Oc1ccc2c3c1O[C@H]1[C@@H](O)C=C[C@H]4[C@@H](C2)NCC[C@@]341,Potency,[4],inactive
same,Potency,[3],inactive
same,Potency,[2],28.1 µM (active)
Cc1ccc(Cl)c(O)c1,Potency,[4],inactive
same,Potency,[3],inactive
same,Potency,[2],inactive
O=C(O)c1ccccn1,Potency,[3],inactive
same,Potency,[7],inactive
same,"activity change, negative = inhibition",[8],-3.73%
COc1ccc(C(c2ccc(OC)cc2)C(Cl)(Cl)Cl)cc1,Potency,[3],1.49 µM (active)
NCCc1c[nH]c2ccccc12,Potency,[1],inactive
same,Potency,Papain (Carica papaya),inactive
same,activity,[9],-4.15%
same,"activity change, negative = inhibition",[10],2.74%
same,activity,[11],-8.81%
same,activity,[12],-14.8%
c1cc2ccc3cccc4ccc(c1)c2c34,Potency,[4],inactive
same,Potency,[5],inactive
same,Potency,[3],inactive
same,Potency,[2],inactive
c1ccc(CCCN2CCN(CCOC(c3ccccc3)c3ccccc3)CC2)cc1,Potency,[1],inactive
same,Potency,Papain (Carica papaya),inactive
same,outcome,[13],inactive
same,outcome,[14],inactive
same,Potency,[15],inactive
same,outcome,[16],inactive
CC(=O)NCCc1c[nH]c2ccccc12,Potency,[1],inactive
same,Potency,Papain (Carica papaya),inactive
same,Potency,[2],inactive
same,Potency,[6],inactive
CCCN(CCC)[C@@H]1CCc2ccc(O)cc2C1,Potency,[1],inactive
same,Potency,Papain (Carica papaya),inactive
same,activity,[9],3.68%
same,"activity change, negative = inhibition",[10],1.97%
same,activity,[11],-6.47%
same,activity,[12],6.74%
NC(CCP(=O)(O)O)C(=O)O (centres undefined),Potency,[1],inactive
same,Potency,Papain (Carica papaya),inactive
CC(C)Oc1cccnc1N(C)C1CCN(Cc2ccccc2)CC1,Potency,[1],inactive
same,Potency,Papain (Carica papaya),inactive
Nc1ccc([N+](=O)[O-])cc1,Potency,[5],inactive
same,Potency,[3],inactive
COc1cc(C(O)CN)ccc1O (centres undefined),Potency,[1],inactive
same,Potency,Papain (Carica papaya),inactive
CC(C)(C)NC[C@H](O)c1ccc(O)cc1Cl,Potency,[4],inactive
same,Potency,[5],inactive
same,Potency,[3],inactive
same,Potency,[2],inactive
C[C@]12COC(=O)C[C@@H]1CC[C@@H]1[C@H]2CC[C@@]2(C)[C@H]1CC[C@]2(C)O,Potency,[5],inactive
same,Potency,[3],inactive
COCCOCCO,Potency,[4],inactive
same,Potency,[3],inactive
NC1CC1c1ccccc1 (centres undefined),Potency,[1],inactive
same,Potency,Papain (Carica papaya),inactive
same,activity,[9],4.07%
same,"activity change, negative = inhibition",[10],2.15%
same,activity,[11],-6.32%
same,activity,[12],-14.4%
CCOCCOC(C)=O,Potency,[4],inactive
same,Potency,[3],inactive
same,Potency,[2],inactive
CCOP(=O)(NC(C)C)Oc1ccc(SC)c(C)c1 (centres undefined),Potency,[4],inactive
same,Potency,[5],3.88 µM (active)
same,Potency,[3],9.47 µM (active)
Nc1c(Cl)c(Cl)c(Cl)c(Cl)c1Cl,Potency,[4],inactive
same,Potency,[3],inactive
same,Potency,[2],inactive
C[C@@H](N)Cc1cnc[nH]1,Potency,[1],inactive
same,Potency,Papain (Carica papaya),inactive
same,activity,[9],-4.66%
same,"activity change, negative = inhibition",[10],-1.84%
same,activity,[11],-6.87%
same,activity,[12],-2.06%
O=C1C(I)=CC(=C(c2cc(I)c(O)c(I)c2)c2ccccc2C(=O)O)C=C1I,Potency,[3],3.09 µM (active)
same,Potency,[2],inactive
same,Potency,[6],inactive
O=[N+]([O-])c1c2ccccc2cc2ccccc12,Potency,[5],inactive
same,Potency,[3],10.8 µM (active)
S=C(NC1CCCCC1)N1CCC(c2cnc[nH]2)CC1,Potency,[1],inactive
same,Potency,Papain (Carica papaya),inactive
same,Potency,[2],inactive
same,Potency,[6],inactive
O=C1CCCN1CC#CCN1CCCC1,Potency,[1],inactive
same,Potency,Papain (Carica papaya),inactive
COC[C@H]1OC(=O)c2coc3c2[C@@]1(C)C1=C(C3=O)[C@@H]2CC[C@H](O)[C@@]2(C)C[C@@H]1OC(C)=O,Potency,[1],inactive
same,Potency,[2],0.58 µM (active)
same,Potency,[6],0.58 µM (active)
C=CCC1=C(C)C(OC(=O)C2C(C=C(C)C)C2(C)C)CC1=O (centres undefined),Potency,[4],inactive
same,Potency,[5],23.8 µM (active)
same,Potency,[3],5.02 µM (active)
same,Potency,[2],24.3 µM (active)

# From PubChem BioAssay (NCATS)
